The panel holds about 83,000 compounds, 20% with a hit somewhere; the sample as a whole holds those more often.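 Method: cells in 96-well plates; compound added at one concentration; 48 h incubation; percent growth measured; values under 10 scored active.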 Active and inactive are the calls of the source.
The molecules below were run on HOP-92 NSCLC (assay: NCI-60 one-dose screen, 48 h (100 = growth as untreated, 0 = no growth, -100 = all killed)). Conditions: 10 µM.

| SMILES | growth |
| --- | --- |
| COc1ccc(N2N=C(c3ccc4c(c3)OCCO4)CC2c2cccc(NC(=O)CCCNS(=O)(=O)c3ccc(F)cc3)c2)cc1 (configuration not stated) | 81.6% (inactive) |
| COc1cc(/C=N/NC(=O)c2ccc3nc(-c4ccc(Cl)cc4)[nH]c3c2)cc(OC)c1OC | -64.5% (active) |
| O=C(N=Nc1c(O)[nH]c2ccc(Br)cc12)c1ccc2nc(-c3ccccc3)[nH]c2c1 | -78.8% (active) |
| COc1ccccc1[C@H]1C(C(=O)c2ccc(Cl)cc2)C2(N[C@@H]1c1ccccc1)C(=O)Nc1ccc(Cl)cc12 (some centres not stated) | 7.15% (active) |
| O=c1cc(-c2ccccc2)oc2cc(OCCCNCc3ccccc3)cc(O)c12 | -9.75% (active) |
| O=C1Nc2cc(-c3ccc(NC(=O)c4cccs4)cc3)ccc2/C1=C/c1ccc[nH]1 | 104% (inactive) |
| O=C(c1ccc(O)cc1)C1[C@H](c2ccc(Br)cc2)[C@@H](c2ccccc2)NC12C(=O)Nc1ccccc12 (some centres not stated) | 8.1% (active) |
| C=C1CCC2C3(C)COC(c4ccccc4F)OC3CCC2(C)C1C/C=C1/C(=O)OCC1O (configuration not stated) | -37.5% (active) |
| C=C1CCC2C3(C)COC(c4c(F)cccc4F)OC3CCC2(C)C1C/C=C1/C(=O)OCC1O (configuration not stated) | 4.64% (active) |
| COc1cccc(/C=C2\N=C(C)N(CCc3ccc(S(N)(=O)=O)cc3)C2=O)c1 | 92.8% (inactive) |
| C=C1CCC2C3(C)COC(c4cccc(F)c4)OC3CCC2(C)C1CC(O)C1=CCOC1=O (configuration not stated) | 76.4% (inactive) |
| Cn1cc(-c2cc(N)n3nc(-c4c[nH]c5ccc(Br)cc45)cc3n2)c2cccnc21 | -67.7% (active) |
| C=C1CCC2C3(C)COC(c4c(F)cccc4F)OC3CCC2(C)C1CC(O)C1=CCOC1=O (configuration not stated) | 55.4% (inactive) |
| Brc1ccc(/C=C/c2n(Cc3ccc4ccccc4c3)c3ccccc3[n+]2Cc2ccc3ccccc3c2)cc1 | -89.5% (active) |
| O=C(Nc1ccc(I)cc1)Nc1nc2ccc([N+](=O)[O-])cc2s1 | -87.9% (active) |
| O=C(N/N=C/c1ccc(B(O)O)o1)c1[nH]c2ccc(Br)cc2c1-c1ccccc1 | 58.9% (inactive) |
| CONC[C@]1(C)C=C2C(=O)[C@](C)(O)C3(CC3)C(C)=C2[C@H]1O | -16.6% (active) |
| O=C(Nc1cccc(-c2cn(-c3ccc4oc(=O)ccc4c3)nn2)c1)Nc1cc(C(F)(F)F)cc(C(F)(F)F)c1 | -28.1% (active) |
| CCCCCCCCCCCCCCCCCCCC(=O)NCCc1c[nH]c2ccc(OC(=O)CCCC(=O)OCCOOCCOOCCOOCCOOCCOOCCOOCCOOCCOOCCOOCCOOCCOOCCOC)cc12 | 74.7% (inactive) |

| SMILES | growth |
| --- | --- |
| COc1ccc(/C(C)=N/N=C2C(=O)N(C)c3ccc(Br)cc32)cc1S(N)(=O)=O | 28.1% (inactive) |
| N#Cc1c(NC(=O)c2ccc(C(F)(F)F)cc2C(F)(F)F)sc2c1CCC(=O)C2 | -61.5% (active) |
| CNCc1cccc2c1OCCCCCC[C@@](C)(O)CC1(CC1)S(=O)(=O)c1ccc(cc1)-c1cnc(N)c(n1)C(=O)N2 | -67.8% (active) |
| COc1cc(OC(F)(F)F)ccc1C(=O)Nc1sc2c(c1C#N)CCC(=O)C2 | 95.2% (inactive) |
| Nc1n[nH]c2cccc(C#Cc3cccc(NC(=O)Nc4cc(C(F)(F)F)cc(C(F)(F)F)c4)c3)c12 | -71.5% (active) |
| N#Cc1c(-c2ccc(F)cc2)nc(SCc2ccc([N+](=O)[O-])cc2)nc1N1CCOCC1 | 36.7% (inactive) |
| CC1=N/C(=C\c2ccc(N(C)C)cc2)C(=O)N1CCc1ccc(S(N)(=O)=O)cc1 | 96.5% (inactive) |
| CN(CCF)c1ccc(/C=C/C(=O)c2ccc(N)cc2O)cc1 | 94% (inactive) |
| O=C(c1ccc(Cl)cc1)C1[C@H](c2ccccc2Br)[C@@H](c2ccccc2)NC12C(=O)Nc1ccccc12 (some centres not stated) | 14% (inactive) |
| O=C(Nc1cc(Cl)cc(Cl)c1)Nc1cc(Cl)cc(Cl)c1 | -33.8% (active) |
| O=C(c1ccc(O)cc1)C1[C@H](c2ccc(Br)cc2)[C@@H](c2ccccc2)NC12C(=O)Nc1ccc(Br)cc12 (some centres not stated) | -21.3% (active) |
| COc1ccccc1[C@H]1C(C(=O)c2ccc(O)cc2)C2(N[C@@H]1c1ccccc1)C(=O)Nc1ccc(Br)cc12 (some centres not stated) | 51.8% (inactive) |
| CN1CCN(c2ccc(C(=O)/C=C/c3ccc(C#N)cc3)cc2)CC1 | 77.2% (inactive) |
| CC(C)(C)Nc1nc2cc(Cl)c(Cl)cc2nc1S(C)(=O)=O | -5.25% (active) |
| COc1cc(/C=C/C(=O)c2cc(OC)c(OC)c(OC)c2)ccc1Oc1nc(Nc2ccc(F)cc2)nc(N(C)C)n1 | -42.3% (active) |
| C=C1CCC2C3(C)COC(c4cc(F)cc(F)c4)OC3CCC2(C)C1C/C=C1/C(=O)OCC1O (configuration not stated) | -52.4% (active) |
| Cc1cc(C(F)(F)F)ccc1C(=O)Nc1sc2c(c1C#N)CCC(=O)C2 | -64.4% (active) |
| N#Cc1c(Cl)nc(SCc2ccc(F)cc2)nc1-c1ccc(F)cc1 | 74.8% (inactive) |
